The text below walks through data of PubChem BioAssay AID488969 (Vanderbilt High Throughput Screening Facility, 2010).

Whole data set: some 110,000 compounds, median “z-score” near -0.1, cut for the highest 2% near 2. The full list was thinned out, with the highest values kept by preference. Active and inactive are the calls of the source.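 Rule for the calls: active = z-score in the third read window above 3 or below -3; inactive = the rest.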 Residues, ends and D or L forms follow the SMILES beside them. *: point of attachment. OBn = c1ccc(CO*)cc1

For the test, the target named is Metabotropic glutamate receptor 8 (Rattus norvegicus) (UniProt P70579). Briefly: mGluR8 Gi/Go-coupled signaling modulation – cell-based, rat, thallium flux, HTS, primary screen (AID 488969). As to conditions: HEK293 rat mGluR8, GIRK (G protein-gated inwardly rectifying potassium channel) thallium flux, FluoZin2; at 10 µM; stronger effect = higher value; submaximal glutamate (EC20) added with thallium.
Metabotropic glutamate receptor 8 (Rattus norvegicus), sequence (P70579 whole entry, looked up): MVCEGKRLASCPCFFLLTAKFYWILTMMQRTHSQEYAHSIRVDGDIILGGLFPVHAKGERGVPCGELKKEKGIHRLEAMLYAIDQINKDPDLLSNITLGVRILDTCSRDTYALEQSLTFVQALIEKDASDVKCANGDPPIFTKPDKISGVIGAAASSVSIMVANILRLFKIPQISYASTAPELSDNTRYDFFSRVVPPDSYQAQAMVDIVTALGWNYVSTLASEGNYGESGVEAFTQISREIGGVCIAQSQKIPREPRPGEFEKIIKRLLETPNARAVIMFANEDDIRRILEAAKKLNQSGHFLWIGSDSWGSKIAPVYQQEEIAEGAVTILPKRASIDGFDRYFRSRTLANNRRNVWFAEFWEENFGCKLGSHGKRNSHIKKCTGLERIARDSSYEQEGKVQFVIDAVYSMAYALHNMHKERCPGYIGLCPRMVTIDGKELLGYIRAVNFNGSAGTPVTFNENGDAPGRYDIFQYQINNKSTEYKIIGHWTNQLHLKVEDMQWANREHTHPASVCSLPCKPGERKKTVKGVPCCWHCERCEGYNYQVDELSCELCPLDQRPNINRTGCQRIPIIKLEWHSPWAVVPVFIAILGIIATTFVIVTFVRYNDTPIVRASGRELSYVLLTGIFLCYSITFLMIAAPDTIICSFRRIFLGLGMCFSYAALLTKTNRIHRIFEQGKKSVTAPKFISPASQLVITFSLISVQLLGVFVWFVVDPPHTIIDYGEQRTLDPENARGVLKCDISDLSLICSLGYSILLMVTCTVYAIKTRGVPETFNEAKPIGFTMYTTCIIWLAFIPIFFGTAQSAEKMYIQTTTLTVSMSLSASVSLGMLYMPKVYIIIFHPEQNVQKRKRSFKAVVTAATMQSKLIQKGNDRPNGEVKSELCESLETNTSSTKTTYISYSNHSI
Consider `CCc1ccc(-c2ccc(C(=O)C(F)(F)F)[nH]2)cc1`, for which the z-score is -0.0177.
Next, `CC1CCCCN1C(=O)Nc1cccc(Cl)c1` (stereo not drawn): 0.789; `O=C(NC(=S)N1CCN(Cc2ccc3c(c2)OCO3)CC1)c1ccc(Cl)cc1`: 15.2 (active).
For the compound `CC(=O)Nc1cccc2c1C(=O)NC2=O`, the z-score is 0.274.
With `Cc1cc2c(cc1C)C(=O)NC(C)(C)C2`, the z-score was 5.66 (active).
Under `O=C(CCC(=O)c1ccc(Oc2ccccc2)cc1)Nc1ccc(Cl)cc1Cl` stands 0.0353.
Turning to `COc1ccc(C(=O)N2C(=S)NC(=O)/C2=C\c2ccc(C)cc2)cc1`, the z-score was determined as 2.75.
Under `COc1ccc(C(CCNC(C)c2ccccc2)c2ccc(F)cc2)cc1` (stereo not drawn) stands 1.71; under `COc1ccc(Cl)c(N2CCN(CCCNC(=O)Nc3ccc(C)cc3)CC2)c1`, 2.3; under `CN(C)c1ccc(C2NCC(CCl)O2)cc1` (stereo not drawn), -0.159.
Next, `CCC(CC)NC(=O)COC(=O)c1ccc(OCc2ccc(C(C)=O)cc2OC)c(OC)c1`: -0.23; `CCOC(=O)c1c(-c2ccc(C)cc2)csc1NC(=S)NC(=O)c1ccccc1`: 0.153.
Under `COC(=O)Nc1c(-c2ccccc2)nc2ccccn12` stands -0.126.
`COc1ccc(C2=CC(=O)OC3(CCCCC3)O2)cc1` returned a z-score of -2.37.
For `COC(=O)c1ccc(NC(=O)C23CCC(C)(C(=O)O2)C3(C)C)cc1` (stereo not drawn), the z-score is 2.35.
Next, `CCC(C)C(N)C(=O)NC(CCC(=O)OCc1ccccc1)C(N)=O` (stereo not drawn) (H-Ile-Glu(OBn)-NH2; configuration not given here): 0.0296.
Consider `Oc1[nH]c2c(Cl)cc(Cl)cc2c1N=NC(=S)NCC1CCCO1` (stereo not drawn), for which the z-score is 7.5 (active).
For the compound `CC1(C)Cc2ccccc2-c2nnc(-c3cccnc3)n21`, the z-score is 0.241.
Under `COc1ccccc1-n1c(SCC(=O)NC2CCS(=O)(=O)C2)nc2cc([N+](=O)[O-])ccc21` (stereo not drawn) stands -0.116.
`C=CCn1cc(/C=N/NC(=O)COc2cccc3cccnc23)c2ccccc21` showed a z-score of -0.515.
Consider `O=C1Nc2ccccc2/C1=C\c1cccn1-c1ccc(OC(F)(F)F)cc1`, for which the z-score was 2.45.
Under `Cn1cc(-c2nc3ccccc3[nH]2)c2ccccc21` stands -1.41.
Under `CCCCNC(=O)/C(C#N)=C/c1ccc(-c2ccc(S(=O)(=O)N3CCOCC3)cc2)o1` stands 0.164.
On to `COc1ccc(C(=O)n2nc(C)cc2C)cc1OC`, for which the z-score is -0.221.
For `CCc1ccccc1NC(=O)CSc1ncn[nH]1`, the z-score stood at -0.0941.
The compound `CCOc1ccccc1N1C(=O)CC(N(O)c2ccccc2)C1=O` (stereo not drawn) came in with a z-score of -0.0542.
On to `COc1ccc(S(=O)(=O)N(CCN2CCOCC2)Cc2cc(OC)ccc2OC)cc1`, for which the z-score is -0.389.
For the compound `Cc1ccccc1NC(=O)Nc1ccccc1Br`, the z-score was -0.375.
Next, `Oc1ccc(N=Nc2c(O)ccc3ccccc23)cc1`: -0.0552; `CCCc1cc(-c2n[nH]c(C(=O)OCC)c2-c2cscn2)c(O)cc1O`: -0.373.
As to `CCOc1ccc(-n2c(Cc3cc(=O)[nH]c(=O)[nH]3)nnc2SC(C)C(=O)OC)cc1` (stereo not drawn), the z-score is 12.7 (active).
Next, `O=C(NC(=S)Nc1ccc(N2CCCCC2)cc1)c1ccco1`: -1.53.
Under `COC(=O)C1=C(C)NC(C)=C(C(=O)OC)C1C(=O)OCC(=O)N1c2ccccc2CC1C` (stereo not drawn) stands 0.131; under `CC(C)(C)C1CCC(OCC(O)CN2CCN(Cc3ccccc3)CC2)CC1` (stereo not drawn), -0.106; under `O=C(CN(Cc1ccccc1)C1=NCCS1)c1ccccc1`, -0.754.
Turning to `CC(C)CC(=O)N1CCN(S(=O)(=O)c2ccc3ccccc3c2)CC1`, the z-score amounted to -1.99.
Under `O=C(Nc1ccc2c(c1)OCO2)N1CCOCC1` stands 0.476; under `COc1cc(OC)cc(C(=O)NCc2n[nH]c(=S)n2-c2ccccc2OC)c1`, -0.981.
Next, `COCCNC(=O)c1ccc(-n2c(SCc3cc(F)ccc3F)nc3ccccc3c2=O)cc1`: -0.0902; `Cc1ccccc1N=Nc1c(C)[nH]n(C(N)=S)c1=O`: 2.97.
Under `O=C1CC(c2ccccc2)CN1S(=O)(=O)c1ccccc1` (stereo not drawn) stands 0.00794.
For the compound `CC(C)(C)c1ccc(OCCON2C(=O)CCC2=O)c(Cl)c1`, the z-score was 3.08 (active).
Next, `CC(=O)Nc1ccc(NC(=O)CSc2ccc(C(F)(F)F)cc2[N+](=O)[O-])cc1`: -0.252.
Next, `Nn1c(SCC(=O)Nc2ccc3c(c2)OCO3)nnc1-c1ccc(Cl)cc1`: -0.179; `O=C(c1ccc(CS(=O)(=O)c2ccccc2)o1)N1CCN(c2ncccn2)CC1`: -0.184; `CCOC(=O)c1sc(NC(=S)NC(=O)c2ccccc2Cl)c(C(=O)OCC)c1C`: 0.214.
For the compound `Cc1nc(NC(=S)NC(=O)c2cccs2)sc1C(=O)N(C)C`, the z-score is -0.329.
Under `C[C@H](NC(=O)c1ccccc1Cl)C(=O)OCC(=O)N1CC2(C)CC1CC(C)(C)C2` (stereo partly drawn) stands 0.00588; under `Cc1ccc(-n2c(-c3ccccc3)n[nH]c2=S)cc1`, 0.357.
The compound `CC(C)C(=O)Nc1ccnc(-c2cccnc2)n1` displayed a z-score of -0.0191.
Under `CCOc1ccc(NC(=O)CSCC(=O)O)cc1` stands -0.178.
Take `CCn1c(-c2cc3c(C(F)(F)F)nn(C)c3s2)n[nH]c1=S`: the z-score was 7 (active).
The compound `CC1Cc2cc(/C(O)=C3/C(=O)C(=O)N(CCCn4ccnc4)C3c3ccco3)ccc2O1` (stereo not drawn) returned a z-score of -0.193.
Next, `Cc1[nH]n(-c2ccc(Cl)cc2)c(=O)c1C=NC12CN3CN(CN(C3)C1)C2`: -0.111; `O=C(N/N=C\c1cc(Br)c(Br)o1)c1cncc(Br)c1`: 9.73 (active).
Under `CCOC(=O)c1ccc(N2C(=O)CC(N3CCC(O)(c4ccc(Cl)cc4)CC3)C2=O)cc1` (stereo not drawn) stands 0.433; under `CC(C)c1nc(C#N)c(NCCCn2ccnc2)o1`, 0.481.
Under `COC(=O)Cc1[nH]nc2c1C(c1c[nH]c3ccccc13)C(C#N)=C(N)O2` (stereo not drawn) stands -0.415; under `COc1cccc(NC(=O)CCCn2c(=S)[nH]c3ccccc3c2=O)c1`, 3.39 (active); under `Cc1cccc(NC(=O)c2cccs2)n1`, 0.965.
`CCOC(=O)c1ccc(NC(=S)NCCC2=CCCCC2)cc1`: the z-score is -0.19.
Under `CCOC(=O)N1CCC(N2C(=O)c3cc(C(=O)NC4CCCCC4)ccc3C2O)CC1` (stereo not drawn) stands -0.198; under `O=C(COC(=O)CCC1CCCC1)Nc1nc2c(F)c(F)c(F)cc2s1`, 2.48; under `Cc1nn(-c2ccccc2)c(N)c1C1(O)C(=O)N(C(C)C)c2ccccc21` (stereo not drawn), 0.371.
Under `CCOC(=O)CSc1nnc(CNc2cccc(Cl)c2)n1C` stands 1.12.
Next, `Cc1noc(C)c1S(=O)(=O)N1CCC(C(=O)N(C)Cc2ccccc2)CC1`: -0.182; `S=c1sc(SCCOc2ccccc2)nn1-c1ccccc1`: -0.317; `CC(C)(C)NC(=O)Cn1nnc(-c2ccc(Cl)cc2)n1`: -0.11.
With `O=C(CCN1C(=O)c2ccccc2C1=O)Nc1sc2c(c1C(=O)NCC1CCCO1)CCC2` (stereo not drawn), the z-score is -0.294.
Under `Cc1ccc(S(=O)(=O)c2nc(C(C)(C)C)oc2N2CCOCC2)cc1` stands -0.0758; under `Cc1nc2ccc(S(=O)(=O)NCC(=O)N3CCCCC3)cc2s1`, -0.09.
As for `CCOc1cc(/C=C2/NC(=O)N(CC(=O)Nc3cccc(C)c3)C2=O)ccc1O`, the z-score is -0.784.
Next, `CCNc1nc(NCC)n2c(SC(C(=O)Nc3cc(C)ccc3OC)c3ccccc3)nnc2n1` (stereo not drawn): -0.463.
Next, `O=C(NNc1nc2ccccc2nc1C(F)(F)F)c1ccccc1`: 2.44; `COc1cc(/C=C2\SC(c3ccc(C)cc3)=NC2=O)ccc1O`: -0.769.
Under `C/C(=N\Nc1ccc([N+](=O)[O-])cc1[N+](=O)[O-])c1ccc(-n2nncc2C(C)(C)C)cc1` stands -2.37.
Compound `CCOC(=O)N1CCC(N2C(=O)c3ccccc3C2Nc2ccc(C)cc2)CC1` (stereo not drawn) yielded a z-score of -0.488.
Next, `CSc1nc(-c2ccccc2)nc(N)c1C(C)=O`: -0.0854.
Consider `CCCn1c(=N)n(CCOc2ccc(OC)cc2)c2ccccc21`, for which the z-score was 3.04 (active).
Next, `Cc1ccsc1/C=N/NC(=O)c1cccs1`: 0.356.
Next, `Cn1nnnc1SCc1nnc(-c2ccc(F)cc2)o1`: -0.226; `CC(=O)Nc1ccccc1C(=O)N1CCc2ccccc21`: 1.03.
Next, `Cc1cccc(Nc2n[nH]c(C)c2[N+](=O)[O-])c1`: 0.073; `Cc1cc(NC(=O)COc2ccc(Cl)cc2Cl)n(-c2ccccc2)n1`: 12.2 (active).
Consider `CC(c1ccco1)N(C(=O)c1ccccc1NS(=O)(=O)c1cc([N+](=O)[O-])ccc1Cl)c1ccccn1` (stereo not drawn), for which the z-score is 2.18.
As for `Clc1ccc2[nH]c3c(NCC4CCCO4)ncnc3c2c1` (stereo not drawn), the z-score was -3.05 (active).
Next, `CCc1nnc(NC(=O)CN2CCN(c3cccc(OC)c3)CC2)s1`: 0.136; `Cn1c(NC(=O)Cc2cccs2)cc(=O)n(C)c1=O`: 0.422.
Under `O=C(NC(=S)Nc1ccc(CN2CCOCC2)cc1)c1ccc([N+](=O)[O-])cc1` stands 0.649.
Next, `COc1cccc(-c2cc(C(=O)Nc3cnn(Cc4ccccc4C)c3)no2)c1`: 0.0739; `CCOC(=O)Cc1csc(NC(=O)c2ccc(NC(C)=O)cc2)n1`: 0.627.
In turn, `CCNC(=O)CC1SC(=Nc2cccc(Cl)c2C)N(C)C1=O` (stereo not drawn) showed a z-score of 0.271.
For the compound `COc1ccc(CNC(=S)Nc2cccc(C)c2C)cc1`, the z-score came to -0.341.
Under `O=C(CSc1ccc(-c2ccc(F)cc2)nn1)NCc1ccco1` stands -0.746; under `Cc1onc(-c2ccccc2)c1C(=O)Nc1sc2c(c1C#N)CCC(C)C2` (stereo not drawn), 0.289; under `CC(C)(C)c1ccc(OCC(=O)N/N=C/c2ccsc2)cc1`, 0.2.
Under `CS(=O)(=O)NCc1csc(-c2ccccc2)n1` stands 2.26.
Next, `COc1ccc(-c2noc(CSc3nnc(Cc4ccccc4)n3-c3ccc(Cl)cc3)n2)cc1`: 0.663; `CN1CCN(CC(=O)N2c3ccccc3C(C)(c3ccccc3)CC2(C)C)CC1` (stereo not drawn): 3.59 (active); `CC(C)NC(=S)N/N=C1\CCCCc2ccccc21`: -0.471.
`COc1ccc(NS(=O)(=O)c2ccc(N3CCCC3)c(NC(=S)Nc3cccc(C)c3C)c2)cc1` showed a z-score of 0.291.
Next, `CCSc1nc2ccccc2c(=O)n1OCC(=O)OC`: -0.148; `CCc1c(-c2n[nH]c(=S)n2Cc2ccccc2)csc1C`: 2.88.
Next, `O=C(CCc1ccccc1)NNC(=O)c1ccc(NC(=O)c2ccccc2)cc1`: 0.0748.
Under `C=CCNC(=S)NNC(=O)c1ccccc1` stands -0.00102; under `O=C(NCCc1ccncc1)C12CC3CC(CC(C3)C1)C2`, 0.467.
For the compound `Cc1cc(N2CCC(C(=O)NC3CC3)CC2)nc(-c2ccccc2)n1`, the z-score came to 1.41.
Next, `COc1cccc(C(=O)Nc2ccc(NC(C)=O)cn2)c1`: 0.157.
